PubChem BioAssay (NCATS)
Records with an inconclusive call do not appear. Activity calls are given as the source filed them. Unless noted, calls come from the whole dose curve; as a rule, active = well fitted curve in the direction sought with a large enough effect; inconclusive = small, poorly fitted or top-dose-only effect, or another doubt; inactive = no such curve, though single readings can be large; an effect the other way counts as inactive or inconclusive.

What was measured:
[1] = Cell Viability - LYMP2-006 (AID 978);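 note: cells exposed to compound for 24 hours; nearly all actives have a fitted effect of over 60% in size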; note: potency is the fitted concentration of half-maximal effect
Method in brief: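 In this cytotoxicity screen, the human lymphoblastoid line grew in complete medium with test compounds for 24 hr at 37 C. Cellular ATP served as the viability signal.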

[2] = Cell Viability - LYMP2-007 (AID 979);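 note: cells exposed to compound for 24 h before reading; nearly all actives have a fitted effect of over 60% in size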; note: potency is the fitted concentration of half-maximal effect
Method in brief: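 qHTS cytotoxicity: 2500 cells/well, 5 hr 37 C settle, compound 24 hr 37 C, CellTiter-Glo 30 min RT, luminescence. Decrease in ATP = toxicity. AC50 by standard Hill equation; tetraoctylammonium bromide positive control.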

[3] = Cell Viability - LYMP2-008 (AID 980); note: nearly all actives have a fitted effect of over 60% in size; note: potency is the fitted concentration of half-maximal effect
Method in brief: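 Luminescent ATP read-out (CellTiter-Glo, 30 min RT) after 24 hr compound exposure at 37 C of human lymphoblastoid cells in complete medium. Decrease in ATP taken as cytotoxicity; AC50 derived by standard Hill fit of qHTS concentration-response data.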

[4] = Cell Viability - LYMP2-010 (AID 981);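 note: cells exposed to compound for 24 hours at 37 °C; nearly all actives have a fitted effect of over 55% in size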; note: potency is the fitted concentration of half-maximal effect
Method in brief: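 qHTS cytotoxicity, 1536-well: 2500 cells/well, 5 hr settle, 24 hr compound at 37 C, CellTiter-Glo 30 min RT, luminescence read. Decrease in ATP = toxicity; AC50 via standard Hill equation. Positive control tetraoctylammonium bromide.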

[5] = Cell Viability - LYMP2-012 (AID 982);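 note: cellular ATP by luciferase luminescence where a drop means cytotoxicity; cells exposed to compound for one day before reading; nearly all actives have a fitted effect of over 55% in size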; note: potency is the fitted concentration of half-maximal effect
[6] = Cell Viability - LYMP2-014 (AID 983); note: nearly all actives have a fitted effect of over 50% in size; note: potency is the fitted concentration of half-maximal effect
Method in brief: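 2500 cells/well, 5 hr 37 C; cpd 24 hr 37 C, complete medium; CellTiter-Glo 30 min RT, luminescence; ATP loss = toxicity; AC50 via Hill eqn; tetraoctylammonium bromide positive control.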

[7] = Cell Viability - LYMP2-016 (AID 984);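 note: cells exposed to compound for 24 hours at 37 °C; nearly all actives have a fitted effect of over 55% in size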; note: potency is the fitted concentration of half-maximal effect
Method in brief: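 Concentration-dependent ATP depletion measured in LYMP2-016 lymphoblastoid cells, 24 h, 37 C; luciferase-based luminescent detection; Hill-equation AC50.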

[8] = Cell Viability - LYMP2-018 (AID 985); note: nearly all actives have a fitted effect of over 50% in size; note: potency is the fitted concentration of half-maximal effect
Method in brief: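 2500 cells/well; 5 hr 37 C; cmpd 24 hr 37 C, complete medium; CellTiter-Glo 30 min RT; luminescence. Tetraoctylammonium bromide positive control. AC50 via Hill fit.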

[9] = Cell Viability - LYMP2-022 (AID 987); note: nearly all actives have a fitted effect of over 55% in size; note: potency is the fitted concentration of half-maximal effect
Method in brief: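 Luminescent ATP read-out (CellTiter-Glo, 30 min, RT) after 24 hr, 37 C compound exposure of 2500 human lymphoblastoid cells/well in complete medium. Cytotoxicity taken as concentration-dependent ATP loss; AC50 from standard Hill equation.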

[10] = Cell Viability - LYMP2-024 (AID 988); note: nearly all actives have a fitted effect of over 60% in size; note: potency is the fitted concentration of half-maximal effect
Method in brief: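 ATP-based luminescence (CellTiter-Glo, 30 min RT) after 24 h compound exposure at 37 C of 2500 lymphoblastoid cells/well; decrease in ATP taken as cytotoxicity. qHTS concentration-response fitted to standard Hill equation for AC50.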

[11] = Cell Viability - LYMP1-002 - Assay at 24 hr (AID 993); note: potency is the fitted concentration of half-maximal effect
Method in brief: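 CellTiter-Glo luminescence (intracellular ATP) after 24 h compound exposure, 37 C, in LYMP1-002 human lymphoblastoid cells; decreased ATP taken as cytotoxicity. AC50 from standard Hill fit of concentration-response curves.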

[12] = qHTS Assay for Lipid Storage Modulators (AID 1519; calls by dose curve; for activity change, negative = inhibition: % is set by controls: 0 for no effect and ±100 for the full control effect); details: Drosophila S3 cells, BODIPY lipid droplet/cell ratio, laser cytometry, cells loaded with oleic acid
Method in brief: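 Cells seeded at 5,000 per well were treated with compounds over a concentration series and loaded with oleic acid (400 uM, as added). Lipid droplet fluorescence (488 nm excitation, 500-530 nm channel) was read by laser-scanning cytometry and normalized to 20 uM Triacsin C.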

[13] = Cell Viability - LYMP1-002 - Assay at 40 hr (AID 994); note: nearly all actives have a fitted effect of over 60% in size; note: potency is the fitted concentration of half-maximal effect
Method in brief: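 qHTS cytotoxicity; 2500 cells/well, 5 hr 37 C settle, compound 40 hr 37 C. CellTiter-Glo, 30 min RT, luminescence (ATP). Concentration-response, Hill fit → AC50. Pos. ctrl tetraoctylammonium bromide.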

[14] = molecular target: Alpha-galactosidase A (Homo sapiens) (UniProt P06280); assay: Counterscreen for Glucocerebrosidase Inhibitors: qHTS Assay for Human alpha-Galactosidase at pH 4.5 (AID 992); note: 0% is about no effect
Chain of Alpha-galactosidase A (Homo sapiens) (P06280 whole entry, looked up): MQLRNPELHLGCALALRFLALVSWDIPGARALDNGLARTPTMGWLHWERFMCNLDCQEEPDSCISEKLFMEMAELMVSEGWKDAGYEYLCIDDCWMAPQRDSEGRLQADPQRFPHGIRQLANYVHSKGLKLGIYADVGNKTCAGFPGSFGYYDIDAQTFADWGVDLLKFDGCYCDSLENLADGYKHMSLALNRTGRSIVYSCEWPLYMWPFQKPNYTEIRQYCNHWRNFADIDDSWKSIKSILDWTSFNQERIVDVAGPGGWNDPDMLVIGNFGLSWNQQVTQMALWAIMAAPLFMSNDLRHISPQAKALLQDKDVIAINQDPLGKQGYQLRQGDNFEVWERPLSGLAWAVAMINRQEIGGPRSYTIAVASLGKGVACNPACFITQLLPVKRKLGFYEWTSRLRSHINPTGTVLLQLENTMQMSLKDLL
Method in brief: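 Citrate buffer pH 4.5, Tween-20 0.005%. Enzyme 2 nM, substrate 80 uM, 20 min RT. Stop pH 10. Fluorescence Ex 365/Em 440. AC50 by Hill fit.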

[15] = molecular target: alpha-glucosidase (Oryza sativa, rice) (UniProt Q653V4); assay: Counterscreen for Glucocerebrosidase Inhibitors: qHTS Assay for Rice alpha-Glucosidase at pH 5.0 (AID 997);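 note: 0% = full activity with enzyme and -100% = basal without enzyme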
Method in brief: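 Endpoint fluorogenic assay at pH 5.0: compounds (0.7 nM to 77 uM) titrated against 4 nM rice enzyme and 400 uM 4-MU-alpha-glucoside for 20 min at room temperature; NaOH/glycine stop, read ex 365/em 440 nm, Hill-fitted AC50.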

[16] = qHTS for differential inhibitors of proliferation of Plasmodium falciparum line 7G8 (AID 1815);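 note: parasite growth measured after three days of incubation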; note: potency is the fitted concentration of half-maximal effect;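 for activity change, negative = inhibition: plate controls were vehicle wells for no effect and reference inhibitor wells for full effect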
[17] = molecular target: DNA repair nuclease/redox regulator APEX1 (Homo sapiens) (UniProt P27695); assay: qHTS Validation Assay for Inhibitors of the Human Apurinic/apyrimidinic Endonuclease 1 (APE1) (AID 1705;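 note: TAMRA fluorescence gain over two minutes as APE1 cuts a quenched THF abasic duplex; % is set by controls: 0 for no effect and ±100 for the full control effect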)
Chain of DNA repair nuclease/redox regulator APEX1 (Homo sapiens) (P27695 whole entry, looked up): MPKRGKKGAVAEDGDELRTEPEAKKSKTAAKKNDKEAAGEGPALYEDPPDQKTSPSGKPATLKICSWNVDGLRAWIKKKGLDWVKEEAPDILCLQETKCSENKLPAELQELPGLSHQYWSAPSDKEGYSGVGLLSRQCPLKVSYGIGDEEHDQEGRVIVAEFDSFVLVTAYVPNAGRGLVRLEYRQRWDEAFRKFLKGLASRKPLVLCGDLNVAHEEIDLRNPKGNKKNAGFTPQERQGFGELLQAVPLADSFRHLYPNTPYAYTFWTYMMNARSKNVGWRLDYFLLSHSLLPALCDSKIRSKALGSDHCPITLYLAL
Method in brief: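 Substrate: 50 nM final fluorophore/quencher THF-abasic duplex. Enzyme preincubated with compounds 15 min, RT. Progress derived from fluorescence difference, third minus first kinetic read.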

[18] = Counterscreen for APE1 Inhibitors: Fluorescent Dye Displacement Validation Assay (AID 1707);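 note: plate controls were ThO with dsDNA and no compound for no effect and ThO without dsDNA for full effect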
Method in brief: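 Signal: ThO fluorescence (ex 480 nm/em 540 nm) on binding 50 nM dsDNA; displacement by test compound reduces it. Conditions: 250 nM dye, 50 mM Tris-HCl pH7.5, 2 mM MgCl2, 50mM NaCl, 0.01% Tween-20.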

[19] = molecular target: Endonuclease 4 (Escherichia coli (strain K12)) (UniProt P0A6C1); assay: Counterscreen for APE1 Inhibitors: qHTS Validation Assay for Inhibitors of Endonuclease IV (AID 1708); note: % is set by controls: 0 for no effect and ±100 for the full control effect
Method in brief: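 The reaction buffer contained 50 mM Tris-HCl pH 7.5, 50 mM NaCl, 2 mM MgCl2, 1 mM DTT and 0.01% Tween-20. Incision of a 50 nM fluorophore/quencher THF substrate by 2 nM enzyme was measured kinetically.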

[20] = measured here: cell count channel max response
[21] = measured here: lipid channel max response

COC1=CC(=O)C[C@@H](C)[C@]12Oc1c(Cl)c(OC)cc(OC)c1C2=O
4.54%: max response [12, 20]
22.2%: max response [12, 21]
inactive: Potency [1] | Potency [2] | Potency [3] | Potency [4] | Potency [5] | Potency [6] | Potency [7] | Potency [8] | Potency [9] | Potency [10] | Potency [11] | activity change, negative = inhibition ([12]; at 57.5 µM (top of the series)) 14.1%

Oc1c(Cl)cc(Cl)cc1Sc1cc(Cl)cc(Cl)c1O
9.87%: max response [12, 20]
active: Potency [3] 31600 nM | Potency [4] 50100 nM | Potency [7] 39800 nM | Potency [13] 50100 nM
13.2%: max response [12, 21]
inactive: Potency [11] | activity change, negative = inhibition ([12]; at 57.5 µM (top of the series)) 0.0363%

O=C(O)CCCCC(=O)O
inactive: Potency [1] | Potency [2] | Potency [3] | Potency [4] | Potency [5] | Potency [6] | Potency [7] | Potency [8] | Potency [9] | Potency [10] | Potency [11] | Potency [13]

COc1cc(NS(C)(=O)=O)ccc1Nc1c2ccccc2nc2ccccc12
active: Potency [16] 1000 nM
inactive: outcome [14] | outcome [15]

CC(C)(C)CC(C)(C)c1ccc(OCCOCC[N+](C)(C)Cc2ccccc2)cc1
active: Potency [1] 25100 nM | Potency [2] 25100 nM | Potency [3] 31600 nM | Potency [4] 31600 nM | Potency [5] 20000 nM | Potency [6] 31600 nM | Potency [7] 31600 nM | Potency [8] 25100 nM | Potency [9] 15800 nM | Potency [10] 31600 nM | Potency [11] 50100 nM | Potency [13] 39800 nM

O=C1CCC(c2ccc(-n3ccnc3)cc2)=NN1
inactive: outcome [14] | outcome [15] | Potency [17] | outcome [18] | outcome [19] | Potency [16]

O=C1OC(c2ccc(O)cc2)(c2ccc(O)cc2)c2ccccc21
inactive: Potency [1] | Potency [2] | Potency [3] | Potency [4] | Potency [5] | Potency [6] | Potency [7] | Potency [8] | Potency [9] | Potency [10] | Potency [11] | Potency [13]

CC(O)C(=O)O (stereo not drawn)
inactive: Potency [1] | Potency [2] | Potency [3] | Potency [4] | Potency [5] | Potency [6] | Potency [7] | Potency [8] | Potency [9] | Potency [10] | Potency [11] | Potency [13]

C[N+]1(CCCCC[N+]2(C)CCCC2)CCCC1
inactive: outcome [14] | outcome [15] | Potency [17] | outcome [18] | Potency [16]

C[C@@H]1C(=O)NC2=Nc3cccc(Cl)c3CN21
inactive: outcome [14] | outcome [15] | Potency [17] | outcome [18] | outcome [19] | Potency [16]

CNCCC(Oc1ccccc1C)c1ccccc1 (stereo not drawn)
19.1%: max response [12, 20]
inactive: activity change, negative = inhibition ([12]; at 57.5 µM (top of the series)) 2.16% | Potency [17] | outcome [18] | outcome [19]
23.2%: max response [12, 21]
active: Potency [16] 7940 nM

CC(=O)Oc1ccc(C(c2ccc(OC(C)=O)cc2)c2ccccn2)cc1
inactive: Potency [1] | Potency [2] | Potency [3] | Potency [4] | Potency [5] | Potency [6] | Potency [7] | Potency [8] | Potency [9] | Potency [10] | Potency [11] | Potency [13] | activity change, negative = inhibition ([12]; at 25.7 µM (top of the series)) -1.79%
-14.3%: max response [12, 21]
-13.8%: max response [12, 20]

COc1cccc2c1C(=O)c1c(O)c3c(c(O)c1C2=O)C[C@@](O)(C(C)=O)C[C@@H]3O[C@H]1C[C@H](N)[C@H](O)[C@H](C)O1
active: Potency [4] 199 nM | Potency [5] 158 nM | Potency [8] 158 nM | Potency [9] 100 nM | Potency [10] 126 nM | Potency [11] 794 nM | Potency [13] 1000 nM

COc1cccc2c1C(=O)c1c(O)c3c(c(O)c1C2=O)C[C@@](O)(C(=O)CO)C[C@@H]3O[C@H]1C[C@H](N)[C@H](O)[C@H](C)O1
active: Potency [2] 1000 nM | Potency [4] 251 nM | Potency [5] 199 nM | Potency [6] 316 nM | Potency [7] 251 nM | Potency [8] 158 nM | Potency [9] 251 nM | Potency [10] 199 nM | Potency [11] 1000 nM | Potency [13] 794 nM

CN1CCC[C@@H]1c1cccnc1
inactive: outcome [14] | outcome [15]

N[C@H](CO)C(=O)O
inactive: Potency [17] | outcome [18] | outcome [19] | Potency [16]

CC/C(=C(/CC)c1ccc(O)cc1)c1ccc(O)cc1
9.58%: max response [12, 20]
inactive: Potency [1] | Potency [2] | Potency [3] | Potency [6] | Potency [7] | Potency [8] | Potency [9] | Potency [10] | Potency [11] | Potency [13] | activity change, negative = inhibition ([12]; at 57.5 µM (top of the series)) 9.04%
18.5%: max response [12, 21]
